Assay outcomes (PubChem BioAssay)
A selection: hits, their analogues and other compounds. The true share with any hit is near 17%.
ClpP mod = qHTS Assay for Activators of ClpP. Potency, µM (highest dose often 57.5 µM), for inactives: top-dose activity change, negative = active. ATP-dependent Clp protease proteolytic subunit (Bacillus subtilis (strain 168)), P80244. purified B. subtilis ClpP, FRET peptide cleavage, 20 min. 340,000 compounds, 1.9% hits. AID 651965, 2013; active = well fitted falling curve with a large enough effect; inconclusive = small, poorly fitted or top-dose-only effect; inactive = no such curve, though single readings can be large or run the other way; note: the source files actives as falling curves though it sought activators and does not explain the sign; nearly all actives have a fitted effect of over 65% in size
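Purified B. subtilis ClpP, 10 microg/mL final in Tris/HCl pH8 with KCl, BSA, glycerol and Tween-20, cleaved an Abz/nitrotyrosine-quenched decapeptide. Fluorescence (ex 320, em 430) was read at 0 and 20 min at room temperature. Delta was normalized to 5.8 microM ADEP and DMSO/no-enzyme controls.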
TDP1 inh = inhibitors of human tyrosyl-DNA phosphodiesterase TDP1 | Potency, µM (doses to about 130 µM), for inactives: at the top dose activity change, negative = inhibition, actives largely listed as inhibitors | Q9NUW8 | AID 485290 | 350,000 compounds, 0.28% hits | recombinant TDP1, AlphaScreen DNA substrate cleavage; note: % is set by controls: 0 for no effect and ±100 for the full control effect; nearly all actives have a fitted effect of over 40% in size
Target sequence (Q9NUW8 whole entry, looked up): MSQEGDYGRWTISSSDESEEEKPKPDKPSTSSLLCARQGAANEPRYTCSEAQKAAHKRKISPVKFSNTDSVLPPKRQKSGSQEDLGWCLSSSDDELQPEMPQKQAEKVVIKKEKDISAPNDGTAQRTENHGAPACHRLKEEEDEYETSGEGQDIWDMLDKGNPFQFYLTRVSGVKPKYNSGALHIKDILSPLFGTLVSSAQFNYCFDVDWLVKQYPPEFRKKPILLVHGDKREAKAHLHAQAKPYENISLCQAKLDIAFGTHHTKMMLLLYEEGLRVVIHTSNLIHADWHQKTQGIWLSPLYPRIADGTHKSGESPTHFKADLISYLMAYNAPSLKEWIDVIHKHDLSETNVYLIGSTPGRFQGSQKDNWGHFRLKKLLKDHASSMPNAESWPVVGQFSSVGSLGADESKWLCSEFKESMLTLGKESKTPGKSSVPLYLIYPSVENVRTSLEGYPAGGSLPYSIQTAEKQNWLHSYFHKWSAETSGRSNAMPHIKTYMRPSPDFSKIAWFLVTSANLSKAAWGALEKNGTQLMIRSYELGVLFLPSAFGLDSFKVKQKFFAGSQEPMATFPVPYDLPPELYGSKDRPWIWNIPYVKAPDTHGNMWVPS
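Tdp1 1 nM final; 15 min RT w/ cpd; substrate 15 nM, 5 min; beads 10 ug/ml, 10 min; AlphaScreen read. Neg ctrl: no enzyme.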
TDP1 cell noCPT = qHTS for Inhibitors of human tyrosyl-DNA phosphodiesterase 1 (TDP1): qHTS in cells in absence of CPT | DT40 Tdp1-/- hTDP1 cells, no CPT, ATP luminescence, 48 h | Potency, µM (highest dose often 46.2 µM), for inactives: at the top dose activity change, negative = growth inhibition, hits mostly inhibitors | 420,000 compounds, 15% hits; note: % is set by controls: 0 for no effect and ±100 for the full control effect; nearly all actives have a fitted effect of over 55% in size
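No-CPT arm: Tdp1-/-;hTDP1 DT40 cells (400/well) plus compounds, incubated ≥48 hr at 37 °C. Readout CellTiter-Glo luminescence.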
DT40 TDP1 CPT = growth inhibition of DT40 Tdp1-/-;hTDP1 cells with camptothecin (screen for TDP1 inhibitors); AID 686979; 420,000 compounds, 12% hits; chicken DT40 Tdp1-/-;hTDP1 cells + 20 nM CPT, ATP luminescence, 48 h; Potency, µM (series often up to 46.2 µM), without a hit: at the top dose activity change, negative = growth inhibition, actives largely listed as inhibitors; note: % is set by controls: 0 for no effect and ±100 for the full control effect; nearly all actives have a fitted effect of over 55% in size
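Chicken DT40 Tdp1-/- cells complemented with human TDP1, 400 cells/well, exposed to compounds plus 20 nM camptothecin for at least 48 h at 37 C; viability read as ATP content by CellTiter-Glo luminescence.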
Active calls of the source: *; ? = inconclusive; nt = no result given; [ ] = another dose, or the depositor's remark. Unless noted, calls come from the whole dose curve; as a rule, active = well fitted curve in the direction sought with a large enough effect; inconclusive = small, poorly fitted or top-dose-only effect, or another doubt; inactive = no such curve, though single readings can be large; an effect the other way counts as inactive or inconclusive. Potency is the fitted concentration of half-maximal effect.

SMILES	ClpP mod	TDP1 inh	TDP1 cell noCPT	DT40 TDP1 CPT
COc1cc(OC)cc(-c2c(C#Cc3ccsc3)c3cc(-c4ccc(OC)c(F)c4)ccc3n2C)c1	3.6%	1.0%	-0.5%	-17.8%
O=C(NCCc1csc(-c2ccc(Cl)cc2)n1)c1ccco1	-13.1%	2.9%	14.6µM*	?
COc1ccc(NS(=O)(=O)c2ccc3c(c2)CCC(=O)N3)cc1	nt	1.1%	nt	nt
Cc1cccc2c1N(CCCOc1ccc(C(C)(C)C)cc1)C(=O)C2=O	-2.9%	11.8%	18.4µM*	?
CCOc1ncccc1C(=O)N(C)CC(=O)Nc1ccccc1SC	-22.2%	2.8%	-8.2%	23.4%
CN(C(=O)c1ccc(S(=O)(=O)N2CCOCC2)cc1)C1CCS(=O)(=O)C1 (centres undefined)	-0.4%	-1.7%	4.0%	-7.7%
S=c1nccc(-c2ccc(Cl)cc2)[nH]1	-2.5%	0.0%	20.6µM*	?
NC1=NC(=O)/C(=C/c2ccccc2OCC(=O)Nc2ccc(F)cc2)S1	nt	nt	5.9%	-9.0%
CCOC(=O)N1CCN(CCC(=O)Nc2cccc(F)c2)CC1	-0.4%	nt	2.9%	-10.9%
C1CN(c2nc(N3CCOCC3)nc(N3CCOCC3)n2)CCO1	0.9%	3.7%	32.2%	-13.7%
Cc1ccc(-n2nc3c(=O)n(CC(=O)NC4CCCCCC4)nc(C)c3c2C)cc1	-5.0%	1.4%	-0.5%	?
O=C(NCCc1ccc(Cl)cc1)c1cc(-c2ccc(Cl)cc2)n[nH]1	0.3%	2.8%	?	?
COc1ccccc1S(=O)(=O)N(C)C[C@H]1OCc2cnnn2CCCC(=O)N([C@@H](C)CO)C[C@H]1C	0.0%	nt	-5.2%	-0.5%
O=C(O)C(=Cc1cccc([N+](=O)[O-])c1)c1ccc(Cl)cc1	25.1µM*	nt	?	?
COC(C[C@H](O)C[C@H](O)[C@H](C)OCc1ccccc1)OC	-2.9%	-1.2%	-1.1%	1.8%
COc1ccc(Cl)cc1-c1cc(C(=O)NCC2CCCCC2)[nH]n1	-1.7%	nt	11.6µM*	8.2µM*
NC(=O)C1CCN(c2csc3ccc(F)cc3c2=O)CC1	-20.4%	-4.1%	-11.4%	-8.7%
CN1C(=O)C2C3c4ccccc4C(c4ccccc43)[C@@H]2C1=O (some centres undefined)	0.3%	nt	?	?
O=C(Nc1nnc([C@H]2C[C@H](O)[C@@H](CO)O2)s1)NC1CCCCC1	-2.4%	nt	6.7%	13.6%
Nn1c(SCc2ccc([N+](=O)[O-])cc2)nc2ccccc2c1=O	-9.8%	nt	?	-12.3%
CC(NCc1ccc([N+](=O)[O-])cc1)C1COc2ccccc2O1 (centres undefined)	nt	nt	20.6µM*	-0.6%
CCN1CCC(NC(=O)Nc2ccccc2C(=O)OC)CC1	?	4.3%	-6.3%	-4.6%
Cc1ccc(Cl)cc1NC(=O)C(Cc1ccccc1)N1C(=O)C2C3CCC(C3)C2C1=O (centres undefined)	-1.5%	0.0%	14.6µM*	?
O=C1Nc2ccc(I)cc2/C1=C/c1cc(Br)c(O)c(Br)c1	nt	17.5%[56.1 µM]	?	13µM*
Cn1c(C(=O)Nc2cccc(Cl)c2)cc2c(=O)n(C)c3ccccc3c21	-9.7%	-1.2%	14.6µM*	-22.1%
SMILES	ClpP mod	TDP1 inh	TDP1 cell noCPT	DT40 TDP1 CPT
Cc1ccc(C(=O)/C=C/c2ccc(Br)cc2)o1	0.9%	4.1%	23.1µM*	?
CCC(=O)N(CCC(c1ccccc1)c1ccco1)Cc1cccs1 (centres undefined)	0.2%	5.2%	20.6µM*	16.4µM*
O=C(NCc1ccccc1)c1cccc2c(-c3ccc(F)c(F)c3)coc12	-4.5%	nt	?	?
CCOc1cc(C#N)c(NC(=O)c2ccco2)cc1OCC	-2.8%	2.0%	6.51µM*	11.6µM*
O=c1[nH]c2ccccc2n2cnnc12	nt	1.8%	-4.6%	-2.6%
Cc1ccc(C(=O)NCCNc2ccc([N+](=O)[O-])cc2C(F)(F)F)cc1	2.1%	0.0%	18.4µM*	18.4µM*
COc1ccccc1NS(=O)(=O)c1cc(C(=O)N2CC(C)CC(C)C2)ccc1C (centres undefined)	1.8%	2.8%	20.6µM*	?
CCOC(=O)N1CCN(C(=O)CSCC(=O)Nc2nc(-c3ccc(OC)cc3)cs2)CC1	-1.8%	8.7%	20.6µM*	?
CC(C)(C)c1ccc(CC(=O)N2CCC2(C)C(=O)NS(=O)(=O)c2ccccc2)cc1 (centres undefined)	-1.3%	nt	5.2%	-3.1%
O=C(c1cc(C(F)(F)F)cc(C(F)(F)F)c1)N1CCC2(CC1)CCN(c1ccccc1)CC2	nt	nt	-10.2%	5.7%
Cc1ccc(C2=CN(Cc3ccccc3)CCC2=O)cc1	0.9%	1.7%	?	20.6µM*
Fc1ccccc1COc1ccc(Br)cc1CNCC1CCCO1 (centres undefined)	-1.4%	0.0%	14.6µM*	?
COc1c2c(cc3c1C(NC(N)=O)[N+](C)(C)CC3)OCO2 (centres undefined)	nt	-3.1%	2.5%[9.04 µM]	10.0%[9.04 µM]
COc1ccc(Cl)cc1NC(=O)CSC1=Nc2ccccc2C2=NC(CC(=O)NCc3cccs3)C(=O)N12 (centres undefined)	-7.1%	0.0%	23.1µM*	?
COc1cc(/C=N/NC(=S)NCc2ccccc2)ccc1OCC#N	-3.2%	0.0%	23.1µM*	20.6µM*
Cc1cccc(-c2noc(CN(C(=O)/C=C/c3ccccc3Cl)C(C)C)n2)c1	-1.8%	0.0%	?	18.4µM*
CCSC1=NC(C)(C)C=C(/C=C/c2ccc(Cl)cc2Cl)N1	-0.6%	6.6%	16.4µM*	?
Cc1cc(S(=O)(=O)C(CNC(=O)COc2ccc(Cl)cc2)c2cccs2)ccc1F (centres undefined)	?	1.2%	?	2.59µM*
COc1ccc(Cn2c(CCC(=O)Nc3cc(C)cc(C)c3)nc3cccnc32)cc1	2.8%	9.0%	?	?
CC1(C)Cc2c(cnn2-c2ccc(F)cc2)C(NC(=O)CCN2CCCCC2=O)C1 (centres undefined)	1.2%	4.4%	-24.5%	-13.2%
CCOC(=O)N1CCN(Cc2nc3cc(NC(=O)CC)ccc3n2C)CC1	-2.7%	nt	0.1%	11.5%
CCOc1ccc(CCNC(=O)c2cnc3sc(N4CCCCCC4)nn3c2=O)cc1	?	4.5%	18.4µM*	18.4µM*
Cc1ccc(NC(=O)c2ccc(F)c(S(=O)(=O)NCCc3ccccc3)c2)cc1F	1.5%	5.2%	23.1µM*	20.6µM*
O=C(NN=Cc1ccc(F)c(F)c1)c1ccc(NS(=O)(=O)c2cccs2)cc1	-2.1%	2.5%	-3.1%	0.1%
COc1cccc(CC(=O)N2CCc3nc(-c4ccccc4)c4c(c3C2)CO[C@@H](C)C4)c1	nt	4.4%[21 µM]	nt	nt
COc1cccc(NC(=O)C2(C)CCN2C(=O)Cc2ccc(-c3ccccc3)cc2)c1 (centres undefined)	-0.9%	nt	14.6µM*	?
